Hits are enriched below; roughly 2.4% of the tested compounds scored in any of these assays.
Pol beta inh-1 – DNA polymerase beta (human) inhibition; P06746; Pol beta primer extension/strand displacement, fluorescence kinetic; Potency, µM (series often up to 114 µM), for the others: top-dose activity change, negative = inhibition, most hits filed as inhibitors; 340,000 compounds, 1.3% hits; note: potency is the fitted concentration of half-maximal effect; % is set by controls: 0 for no effect and ±100 for the full control effect
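Preincubation: enzyme (10 nM) with compound, 15 min, RT. Reaction: substrate added to 50 nM final. Reads: 0 and 10 min. Analysis: normalized, Hill fit.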
Pol eta inh-1 – inhibitors of human DNA polymerase eta | Q9Y253 | recombinant Pol eta, fluorescent DNA replication assay | Potency, µM (doses to about 114 µM), without a hit: at the top dose activity change, negative = inhibition, hits mostly inhibitors | 390,000 compounds, 1.2% hits; note: potency is the fitted concentration of half-maximal effect; % is set by controls: 0 for no effect and ±100 for the full control effect
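Pol eta (10 nM) was preincubated with compounds for 15 min at room temperature, after which fluorescent replication substrate (50 nM final) was added to start the reaction. Fluorescence was read kinetically at 0 and 10 min.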
FEN1 inhibitor – human FEN1 inhibition; Recombinant FEN1 flap cleavage, fluorescence, 15 min; Potency, µM (doses to about 114 µM), inactives show top-dose activity change, negative = inhibition, most hits filed as inhibitors; P39748; AID 588795; 390,000 compounds, 0.35% hits; note: potency is the fitted concentration of half-maximal effect; % is set by controls: 0 for no effect and ±100 for the full control effect; nearly all actives have a fitted effect of over 65% in size
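Reaction started by adding substrate (50 nM final) to 10 nM enzyme after 15 min room-temperature compound preincubation. Reads at 0 and 15 min, with data normalized and fitted to a four-parameter Hill equation.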
TDP1 inh – blocks human tyrosyl-DNA phosphodiesterase 1 | Q9NUW8 | recombinant TDP1, AlphaScreen DNA substrate cleavage | Potency, µM (doses to about 130 µM), inactives show at the top dose activity change, negative = inhibition, actives largely listed as inhibitors | 350,000 compounds, 0.28% hits | AID 485290; note: potency is the fitted concentration of half-maximal effect; % is set by controls: 0 for no effect and ±100 for the full control effect; nearly all actives have a fitted effect of over 40% in size
Target sequence (Q9NUW8 whole entry, looked up): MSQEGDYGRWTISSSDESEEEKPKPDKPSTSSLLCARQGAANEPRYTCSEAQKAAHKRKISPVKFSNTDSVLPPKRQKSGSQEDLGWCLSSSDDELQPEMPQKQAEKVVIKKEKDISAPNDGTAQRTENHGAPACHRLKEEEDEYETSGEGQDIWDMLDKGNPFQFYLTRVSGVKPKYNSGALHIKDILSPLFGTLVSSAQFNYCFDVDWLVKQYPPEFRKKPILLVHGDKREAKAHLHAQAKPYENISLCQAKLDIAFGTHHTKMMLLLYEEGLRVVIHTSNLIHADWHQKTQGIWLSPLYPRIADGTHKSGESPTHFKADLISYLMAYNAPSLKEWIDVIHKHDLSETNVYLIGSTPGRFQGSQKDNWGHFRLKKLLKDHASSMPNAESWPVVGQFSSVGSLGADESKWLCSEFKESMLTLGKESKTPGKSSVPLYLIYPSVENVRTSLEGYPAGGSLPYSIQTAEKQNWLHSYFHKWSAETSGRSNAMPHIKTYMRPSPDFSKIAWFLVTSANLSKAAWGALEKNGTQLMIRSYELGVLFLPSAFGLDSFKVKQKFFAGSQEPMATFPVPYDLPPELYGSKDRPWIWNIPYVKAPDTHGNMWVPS
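Recombinant human Tdp1 (E. coli-expressed, 1 nM final) preincubated with compounds 15 min at room temperature, then 5'-biotin/3'-phosphotyrosine-FITC DNA substrate (15 nM final) added for 5 min. AlphaScreen beads (10 ug/ml final) added 10 min; cleavage lowers signal.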
Pol iota inh – inhibitors of human DNA polymerase iota; Potency, µM (series often up to 115 µM), without a hit: at the top dose activity, negative = inhibition, hits mostly inhibitors; AID 588590; Pol iota fluorescent replication assay, 10 min; 390,000 compounds, 1% hits; Q9UNA4; note: potency is the fitted concentration of half-maximal effect
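Pol iota at 10 nM preincubated 15 min with compounds at room temperature; reaction started with fluorescent substrate, 50 nM final. Fluorescence read kinetically at 0 and 10 min; buffer-only wells as negative control.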
Pol kappa inh-1 – DNA polymerase kappa (human) inhibition | Q9UBT6 | Potency, µM (titrated, usually from 107 µM), inactives show at the top dose activity, negative = inhibition, usual class: inhibitors | AID 588579 | purified Pol kappa, fluorescent DNA synthesis assay, 10 min | 400,000 compounds, 0.53% hits; note: potency is the fitted concentration of half-maximal effect; % is set by controls: 0 for no effect and ±100 for the full control effect
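Here, compound and 10 nM enzyme are combined for 15 min at room temperature; adding 50 nM substrate (final) starts DNA synthesis, tracked by fluorescence at 0 and 10 min against buffer-only wells.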
Pol beta inh-2 – Validate hits inhibiting human DNA polymerase beta. shares compounds with Pol beta inh-1. Pol beta primer extension/strand displacement, fluorescence kinetic. Potency, µM, hits mostly inhibitors. 250 compounds, 87% hits. AID 540280; calls by dose curve; note: potency is the fitted concentration of half-maximal effect
Klenow counter – counter-screen for DNA polymerase beta inhibitors: Klenow fragment inhibition | shares compounds with Pol beta inh-1 | Klenow exo- polymerase counter-screen, fluorescent DNA substrate | activity change, negative = inhibition, % at 57.1 µM | 250 tested, under 10 active | AID 540300
HIV RT counter – HIV-1 RT inhibition, pol beta selectivity check; HIV-1 RT polymerase activity, counter-screen; 250 tested, under 10 active; activity % (negative = inhibition, positive = activation), % at 57.1 µM; AID 540301; shares compounds with Pol beta inh-1
POLB valid – validation of human DNA polymerase beta inhibitors; shares compounds with Pol beta inh-1; radiolabeled primer extension gel assay, phosphorimager; inhibition, % at 10 µM; 110 compounds, 91% hits; AID 540325;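 active = inhibition at 10 µM of 30% or more; inconclusive = no clear call, values can overlap the other calls; inactive = inhibition at 10 µM under 30%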
POLI cherry-pick – Inhibitors of human DNA polymerase iota, confirmation | shares compounds with Pol kappa inh-1 | Pol iota primer extension, TAMRA/BHQ fluorescence | Potency, µM, hits mostly inhibitors | 1,500 compounds, 77% hits; note: potency is the fitted concentration of half-maximal effect
GALK inh confirm – confirmation of human galactokinase (GALK) inhibitors | 150 compounds, 70% hits | shares compounds with Pol eta inh-1 | Potency, µM (top dose mostly 115 µM), without a hit: at the top dose activity, negative = inhibition, hits mostly inhibitors | purified GALK, Kinase-Glo ATP depletion luminescence | AID 2015
Redox cycling – redox cycling activity in phenol red-HRP assay; shares compounds with Pol eta inh-1; Phenol red-HRP H2O2 redox cycling, absorbance 600 nm; Potency, µM (doses to about 115 µM), without a hit: top-dose activity change, negative = H2O2 signal, most hits filed as inhibitors; 150 compounds, 40% hits; AID 2035
HEK293 viability – HEK-293 cytotoxicity, GALK inhibitor secondary. shares compounds with Pol eta inh-1. HEK-293 viability, ATP luminescence (CellTiter-Glo), 24/48 h. Potency, µM (top dose mostly 46.1 µM), inactives show at the highest dose activity change, negative = cytotoxicity, hits mostly inhibitors. 170 compounds, 10% hits; note: potency is the fitted concentration of half-maximal effect; % is set by controls: 0 for no effect and ±100 for the full control effect
Pol kappa inh-2 – confirmation of human DNA polymerase kappa inhibitors; shares compounds with Pol eta inh-1; purified Pol-kappa, fluorescent strand-displacement substrate; Potency, µM, actives largely listed as inhibitors; 920 compounds, 76% hits; AID 720501; note: potency is the fitted concentration of half-maximal effect
Pol eta inh-2 – confirmation of human DNA polymerase eta inhibitors. shares compounds with Pol eta inh-1. Pol eta primer extension, TAMRA/BHQ fluorescence, 10 min. Potency, µM, actives largely listed as inhibitors. 2,600 compounds, 64% hits; note: potency is the fitted concentration of half-maximal effect
* hit, by the source's call; ? = inconclusive; · = not tested or not shown; [ ] = remark or other dose. Unless noted, calls come from the whole dose curve; as a rule, active = well fitted curve in the direction sought with a large enough effect; inconclusive = small, poorly fitted or top-dose-only effect, or another doubt; inactive = no such curve, though single readings can be large; an effect the other way counts as inactive or inconclusive.

SMILES	Pol beta inh-1	Pol eta inh-1	FEN1 inhibitor	TDP1 inh	Pol iota inh	Pol kappa inh-1	Pol beta inh-2	Klenow counter	HIV RT counter	POLI cherry-pick	others
Cc1ccc2nc(/C(C#N)=C\c3ccc(Oc4ccc(C(F)(F)F)cc4[N+](=O)[O-])cc3)[nH]c2c1	7.1µM*	?	-22%	·	40%	-17%	14*	-30	29	42*
COc1ccc(CCNC(=O)c2nnn(CC(=O)Nc3ccc(C)cc3C)c2N)cc1OC	0.56µM*	?	0%	0%	35µM*	-42%	25*	-1	16	?	POLB valid=52*
COc1ccc2c(c1)c(=O)oc1cc(OCC(=O)NC3CC3)ccc12	?	?	-4%	·	-51%	-37%	·	·	·	·
O=C(c1cnccn1)N1CCC2(CC1)CCN(c1ccccc1)CC2	·	·	·	·	·	-7%[60.1 µM]	·	·	·	·
N#C/C(=C\c1ccc(OCc2ccc(Br)cc2)cc1)C(=O)Nc1cccc(C(=O)O)c1	8.9µM*	?	?	22µM*	115%	-5%	16*	1	22	67*
O=C1/C(=C\c2ccc(O)c(O)c2)C(c2ccccc2)=NN1c1ccccc1	8.9µM*	8.9µM*	-14%	8%	22µM*	71µM*	7.1*	-12	-18	·	GALK inh confirm=?;Redox cycling=?;HEK293 viability=-12%;Pol kappa inh-2=19*;Pol eta inh-2=43*
COc1ccc(C(=O)OCC(=O)Nc2sccc2C(N)=O)cc1OC	20%	-15%	-1%	0%	-9%	4%	·	·	·	·
COc1cc(/C=N/NC(=O)Nc2ccccc2)ccc1OC(C)=O	22%	-6%	12%	-3%	2%	-10%	·	·	·	·

Screens from PubChem.
